# PubChem BioAssay (Tox21)
# Inconclusive results are not listed. Entries that show only a call come without a potency. Values without a mark were called inactive. Active and inactive are the calls of the source. Unless noted, calls follow the shape of the dose curve; as a rule, active = well fitted curve in the direction sought with a large enough effect in the repeat runs; inconclusive = weak or mixed curves; inactive = no such curve, though single readings can be large; an effect the other way counts as inactive or inconclusive.
# How the values were obtained:
# [1] = target: Retinoic acid receptor RXR-alpha (Homo sapiens) (UniProt P19793); test: qHTS assay to identify small molecule agonists of the RXR signaling pathway (AID 1159527; calls by dose curve; also: nearly all actives have a fitted effect of over 35% in size)
# Procedure, shortened: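 GeneBLAzer RXR-alpha-UAS-bla HEK 293T cells in 2% charcoal-stripped FBS medium were exposed to compounds for 16 hr at 37 C in agonist mode. Beta-lactamase reporter read as 460/530 nm FRET ratio after 2 hr substrate loading.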
# [2] = qHTS assay to identify small molecule antagonists of the retinoid acid receptor (RAR) signaling pathway - cell viability counter screen (AID 1159551); also: nearly all actives have a fitted effect of over 35% in size
# Procedure, shortened: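 Following overnight attachment, C3RL4 reporter cells received DMSO-dissolved compounds and then retinol (1 uM final). Six hours later at 37 C, ATP content was measured by CellTiter-Glo luminescence.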
# [3] = qHTS assay to identify small molecule antagonists of the estrogen related receptor (ERR) signaling pathway from Tox21 library - cell viability counter screen (AID 1224834); also: nearly all actives have a fitted effect of over 30% in size
# Procedure, shortened: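 Viability readout (CellTiter-Fluor fluorescence, 30 min at 37 C) multiplexed with the ERR assay; cells treated 17.5 h at 37 C with compounds delivered in DMSO.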
# [4] = target: Luciferin 4-monooxygenase (Photinus pyralis) (UniProt P08659); test: qHTS assay to identify small molecule inhibitors of firefly luciferase (AID 1224835); also: nearly all actives have a fitted effect of over 25% in size; also: potency is read from the fitted curve at half-maximal effect; as to activity change, negative = inhibition: series mostly up to about 120 µM
# Procedure, shortened: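 Biochemical qHTS: compounds run as interplate titrations against purified firefly enzyme, with D-luciferin and ATP each at its KM concentration. Light output recorded by CCD imaging.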
# [5] = qHTS assay to identify small molecule agonists of the constitutive androstane receptor (CAR) signaling pathway - cell viability counter screen (AID 1224836); also: series mostly up to about 92 µM; nearly all actives have a fitted effect of over 45% in size
# Procedure, shortened: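 HepG2 cells stably carrying hCAR and a CYP2B6-2.2kb reporter; 15-concentration compounds plus PK11195 (final 0.75 uM), 23 hr at 37 C/5% CO2. Viability read by CellTiter-Fluor fluorescence.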
# [6] = qHTS assay to identify small molecule antagonists of the constitutive androstane receptor (CAR) signaling pathway - cell viability counter screen (AID 1224837); also: series mostly up to about 92 µM; nearly all actives have a fitted effect of over 45% in size
# Procedure, shortened: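 Fluorescence from CellTiter-Fluor served as the viability signal. Human hepatoma HepG2 cells stably bearing hCAR and CYP2B6-2.2kb received compound plus CITCO (50 nM final) for 23 hr.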
# [7] = target: Nuclear receptor subfamily 1 group I member 3 (Homo sapiens) (UniProt Q14994); test: qHTS assay to identify small molecule agonists of the constitutive androstane receptor (CAR) signaling pathway (AID 1224839);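 also: HepG2 cells stably carrying human CAR and a CYP2B6 luciferase reporter; series mostly up to about 92 µM; nearly all actives have a fitted effect of over 15% in size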
# Procedure, shortened: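 HepG2 cells stably co-transfected with hCAR and a CYP2B6-2.2kb luciferase reporter; compounds at 15 concentrations with 0.75 uM PK11195 present. After 24 hr at 37 C, luciferase read by ONE-Glo luminescence.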
# [8] = qHTS assay to identify small molecule antagonists of the estrogen related receptor signaling pathway with the pleiotropic PPARgamma coactivator (PGC) from Tox21 10K library - cell viability counter screen (AID 1224840; active = well fitted cell-killing curve with a large enough effect in the repeat runs, not every such curve was filed as active; also: nearly all actives have a fitted effect of over 40% in size)
# Procedure, shortened: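 Compounds in DMSO, alongside positive and negative controls, were pinned onto PGC/ERR cells (2,000 per well). Exposure lasted 17.5 hours at 37 C, followed by a 30-minute CellTiter-Fluor incubation and fluorescence reading.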
# [9] = target: Thyrotropin receptor (Homo sapiens) (UniProt P16473); test: qHTS assay to identify small molecule agonists of the thyroid stimulating hormone receptor (TSHR) signaling pathway (AID 1224843; calls by dose curve; also: nearly all actives have a fitted effect of over 45% in size)
# Procedure, shortened: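 TSHR-HEK293 cells in agonist mode, 30 min room-temperature step, then cAMP measured by competitive HTRF (cAMP-d2 with anti-cAMP cryptate) after 1 h at room temperature. Tested at 15 concentrations in triplicate.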
# [10] = qHTS assay to identify small molecule agonists of the RXR signaling pathway - cell viability counter screen (AID 1159529); also: series mostly up to about 77 µM; nearly all actives have a fitted effect of over 50% in size
# Procedure, shortened: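 RXR-alpha-UAS-bla HEK 293T cells in medium with 2% charcoal-stripped FBS were pre-incubated 5 hr, then compound-treated 16 hr at 37 C. Viability was read by CellTiter-Glo luminescence in the same wells as the beta-lactamase assay, with tetraoctyl ammonium bromide as positive control.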
# [11] = qHTS assay to identify small molecule antagonists of the retinoic acid receptor (RAR) signaling pathway (AID 1159552; also: nearly all actives have a fitted effect of over 50% in size)
# Procedure, shortened: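 Retinol signaling pathway inhibitors screened in C3RL4 RARE-luciferase reporter cells seeded overnight at 37 C, then compounds added with 1 uM (final) retinol as pathway substrate. After 6 hr at 37 C, luciferase luminescence read after 30 min at room temperature.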
# [12] = qHTS assay to identify small molecule agonists of the retinoic acid receptor (RAR) signaling pathway (AID 1159553)
# Procedure, shortened: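 Cell line C3RL4, RARE luciferase reporter. Treatment: compounds in DMSO, 6 hr, 37 C, 5% CO2, after overnight plating. Detection: luminescence, 30 min RT after reagent.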
# [13] = target: Nuclear receptor subfamily 1 group I member 3 (Homo sapiens) (UniProt Q14994); test: qHTS assay to identify small molecule antagonists of the constitutive androstane receptor (CAR) signaling pathway (AID 1224838);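 also: HepG2 cells stably expressing hCAR with CYP2B6 luciferase reporter stimulated by CITCO; nearly all actives have a fitted effect of over 40% in size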
# Procedure, shortened: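 Quantitative HTS in double-stable HepG2-CYP2B6-hCAR cells. After 4 h plating, cells get compound (15 concentrations) and CITCO at 50 nM final, incubate 24 h at 37 C, then ONE-Glo luminescence is read.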
# [14] = qHTS assay to identify small molecule antagonists of the estrogen related receptor signaling pathway with the pleiotropic PPARgamma coactivator (PGC) from Tox21 10K library (AID 1224841; call rule not given here; also: series mostly up to about 92 µM; actives are mostly falling curves and most rising ones were filed inactive; nearly all actives have a fitted effect of over 50% in size)
# Procedure, shortened: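 Compound exposure ran 18 hours at 37 C in PGC/ERR cells (2,000/well) that had first rested 6 hours in a 37 C/5% CO2 incubator. Luciferase activity was then detected with One-Glo after a 30-minute room-temperature step.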
# [15] = qHTS assay to identify small molecule agonists of the estrogen related receptor signaling pathway with the pleiotropic PPARgamma coactivator (PGC) from Tox21 10K library (AID 1224842); also: nearly all actives have a fitted effect of over 15% in size
# Procedure, shortened: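 PGC/ERR reporter cell line, 2,000 cells per well, incubated 6 h at 37 C before 23 nL compound in DMSO was added. After 18 h at 37 C, One-Glo luminescence read following 30 min at room temperature.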
# Luciferin 4-monooxygenase (Photinus pyralis), sequence (P08659 whole entry, looked up): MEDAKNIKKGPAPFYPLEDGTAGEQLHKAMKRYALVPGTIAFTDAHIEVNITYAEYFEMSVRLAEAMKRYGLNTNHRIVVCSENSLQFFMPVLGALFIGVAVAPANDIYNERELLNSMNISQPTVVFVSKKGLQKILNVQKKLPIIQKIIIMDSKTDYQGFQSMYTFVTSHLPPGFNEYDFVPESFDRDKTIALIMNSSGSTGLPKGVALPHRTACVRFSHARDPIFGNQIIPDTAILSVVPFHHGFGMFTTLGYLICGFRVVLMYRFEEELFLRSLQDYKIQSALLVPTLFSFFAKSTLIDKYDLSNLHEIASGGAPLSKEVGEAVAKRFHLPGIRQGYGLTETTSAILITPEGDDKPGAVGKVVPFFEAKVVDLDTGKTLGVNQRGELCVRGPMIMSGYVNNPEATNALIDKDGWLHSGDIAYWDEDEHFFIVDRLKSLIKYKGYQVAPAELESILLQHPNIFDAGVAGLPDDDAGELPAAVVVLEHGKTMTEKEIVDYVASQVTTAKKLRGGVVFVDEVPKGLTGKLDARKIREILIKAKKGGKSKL
# Nuclear receptor subfamily 1 group I member 3 (Homo sapiens), sequence (Q14994 whole entry, looked up): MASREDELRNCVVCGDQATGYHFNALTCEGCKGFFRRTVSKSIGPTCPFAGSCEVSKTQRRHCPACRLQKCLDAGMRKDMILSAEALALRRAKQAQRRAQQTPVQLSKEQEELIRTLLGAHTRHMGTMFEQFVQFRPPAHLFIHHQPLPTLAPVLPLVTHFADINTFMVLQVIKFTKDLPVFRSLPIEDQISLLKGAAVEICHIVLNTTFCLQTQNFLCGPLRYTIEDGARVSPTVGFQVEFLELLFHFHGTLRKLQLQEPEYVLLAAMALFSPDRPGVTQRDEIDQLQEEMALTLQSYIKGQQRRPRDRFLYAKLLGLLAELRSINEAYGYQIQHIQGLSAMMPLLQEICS
# Thyrotropin receptor (Homo sapiens), sequence (P16473 whole entry, looked up): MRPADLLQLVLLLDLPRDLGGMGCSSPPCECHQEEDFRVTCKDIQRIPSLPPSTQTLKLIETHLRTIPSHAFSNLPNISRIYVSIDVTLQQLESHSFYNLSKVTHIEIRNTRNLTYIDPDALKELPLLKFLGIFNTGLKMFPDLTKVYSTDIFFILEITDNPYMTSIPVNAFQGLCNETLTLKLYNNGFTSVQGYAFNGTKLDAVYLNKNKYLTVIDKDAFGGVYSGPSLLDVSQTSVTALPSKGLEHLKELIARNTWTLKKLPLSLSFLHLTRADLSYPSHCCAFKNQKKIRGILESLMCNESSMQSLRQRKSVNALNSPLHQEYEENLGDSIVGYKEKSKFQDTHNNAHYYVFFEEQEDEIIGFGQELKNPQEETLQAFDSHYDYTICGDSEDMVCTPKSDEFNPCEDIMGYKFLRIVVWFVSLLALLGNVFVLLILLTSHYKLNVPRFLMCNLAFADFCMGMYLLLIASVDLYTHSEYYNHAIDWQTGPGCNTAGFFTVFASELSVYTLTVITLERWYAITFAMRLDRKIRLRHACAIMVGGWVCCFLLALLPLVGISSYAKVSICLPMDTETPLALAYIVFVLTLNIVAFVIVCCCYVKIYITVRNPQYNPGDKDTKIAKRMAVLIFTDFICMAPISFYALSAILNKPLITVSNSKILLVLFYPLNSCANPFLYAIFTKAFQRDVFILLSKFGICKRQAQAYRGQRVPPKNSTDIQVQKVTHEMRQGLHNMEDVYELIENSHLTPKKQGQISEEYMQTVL
# Retinoic acid receptor RXR-alpha (Homo sapiens), sequence (P19793 whole entry, looked up): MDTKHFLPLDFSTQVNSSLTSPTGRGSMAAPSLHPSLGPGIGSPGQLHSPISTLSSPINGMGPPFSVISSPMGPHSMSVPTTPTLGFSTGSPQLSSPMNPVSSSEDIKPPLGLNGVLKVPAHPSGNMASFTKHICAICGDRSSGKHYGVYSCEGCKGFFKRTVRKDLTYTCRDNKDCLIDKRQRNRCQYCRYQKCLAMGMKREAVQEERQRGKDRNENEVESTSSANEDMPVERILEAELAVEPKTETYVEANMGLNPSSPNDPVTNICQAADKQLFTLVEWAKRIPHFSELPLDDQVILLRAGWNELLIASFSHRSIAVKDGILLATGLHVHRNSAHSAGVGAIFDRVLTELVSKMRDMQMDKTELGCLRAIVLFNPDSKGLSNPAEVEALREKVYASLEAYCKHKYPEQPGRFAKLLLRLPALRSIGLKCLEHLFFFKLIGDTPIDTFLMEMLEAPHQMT
smiles,measurement,setting,value
NC1=NC(=O)C(c2ccccc2)O1 (stereo not drawn),Potency,[1],inactive
same,Potency,[2],inactive
same,Potency,[3],inactive
same,Potency,[4],inactive
same,Potency,[5],inactive
same,Potency,[6],inactive
same,Potency,[7],inactive
same,Potency,[8],inactive
same,Potency,[9],inactive
OC(Cn1cncn1)(c1ccc(F)cc1)c1ccccc1F (stereo not drawn),Potency,[1],inactive
same,Potency,[2],inactive
same,Potency,[3],inactive
same,Potency,[4],inactive
same,Potency,[5],inactive
same,Potency,[6],inactive
same,Potency,[8],inactive
same,Potency,[9],inactive
O=C(O)c1ccc2[nH]cc(CCCCN3CC=C(c4ccccc4)CC3)c2c1,Potency,[1],inactive
same,Potency,[2],inactive
same,Potency,[3],inactive
same,Potency,[4],inactive
same,Potency,[5],inactive
same,Potency,[6],inactive
same,Potency,[7],inactive
same,Potency,[8],inactive
CN1CCN(C(=O)O[C@H]2c3nccnc3C(=O)N2c2ccc(Cl)cn2)CC1,Potency,[10],inactive
same,Potency,[2],inactive
same,Potency,[11],inactive
same,Potency,[12],inactive
same,Potency,[3],inactive
same,Potency,[4],inactive
same,Potency,[5],inactive
same,Potency,[6],inactive
same,Potency,[13],inactive
COc1cc(OC)nc(Oc2cccc(Oc3nc(OC)cc(OC)n3)c2C(=O)O)n1,Potency,[1],inactive
same,Potency,[2],inactive
same,Potency,[3],inactive
same,Potency,[4],inactive
same,Potency,[5],inactive
O=C1c2ccccc2C(=O)c2ccccc21,activation,[1],2.89% [at 15.8 µM]
same,"activity change, negative = cytotoxicity",[2],3.84% [at 19 µM]
same,"activity, negative = inhibition",[11],14.2% [at 19 µM]
same,"viability change, negative = cytotoxic",[3],0.548% [at 19 µM]
same,"activity change, negative = inhibition",[4],3.8% [at 23.6 µM]
same,"viability change, negative = cytotoxic",[5],5.88% [at 19 µM]
same,"activity change, negative = cytotoxicity",[6],4.8% [at 19 µM]
same,"viability change, negative = cytotoxic",[8],4.21% [at 19 µM]
same,"activity, negative = inhibition",[14],16.6% [at 19 µM]
same,activation,[15],5.32% [at 19 µM]
same,activation,[9],-2.19% [at 19 µM]
CCCCOC(=O)c1ccccc1N,Potency,[1],inactive
same,Potency,[2],inactive
same,Potency,[11],inactive
same,Potency,[3],inactive
same,Potency,[4],40.1 µM (active)
same,Potency,[5],inactive
same,Potency,[6],inactive
same,Potency,[8],inactive
